IL1B secr inh: qHTS for Inhibitors of Inflammasome Signaling: IL-1-beta AlphaLISA Primary Screen; THP-1 LPS/ATP IL-1B secretion, AlphaLISA, 16 h; active compounds read low; activity change, % at 57.5 µM; 360,000 tested, 4.7% active; in the data active = activity change below about -50%; inconclusive = mostly about -30% to -49%; note: % is set by controls: 0 for no effect and ±100 for the full control effect
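THP-1 cells pretreated 1 hr with compounds (up to 57.5 uM final), then stimulated with LPS (250 ng/mL final) plus ATP (1.25 mM final); secreted IL-1B measured by AlphaLISA after 16 hr, decreased signal indicating inhibition.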
DRD3 agonist: qHTS of D3 Dopamine Receptor Agonist: qHTS. max activation, %. 410,000 tested, 0.58% active. D(3) dopamine receptor (Homo sapiens), P35462. D3R DiscoveRx beta-arrestin cells, luminescence, 90 min; in the data active = max activation above about 30%; note: 0% is about no effect
Target sequence (P35462 whole entry, looked up): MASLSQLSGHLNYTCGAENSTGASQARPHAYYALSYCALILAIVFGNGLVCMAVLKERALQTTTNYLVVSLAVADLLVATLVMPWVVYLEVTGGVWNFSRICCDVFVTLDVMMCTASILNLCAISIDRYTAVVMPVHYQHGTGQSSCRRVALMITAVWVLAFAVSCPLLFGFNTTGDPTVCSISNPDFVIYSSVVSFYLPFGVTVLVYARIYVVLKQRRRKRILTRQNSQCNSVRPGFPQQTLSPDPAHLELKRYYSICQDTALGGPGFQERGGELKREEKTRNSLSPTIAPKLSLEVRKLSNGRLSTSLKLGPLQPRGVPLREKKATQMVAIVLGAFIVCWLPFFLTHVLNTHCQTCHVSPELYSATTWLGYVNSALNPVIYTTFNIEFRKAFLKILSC
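Cells at 1500/well, incubated overnight, then treated with pinned compounds (dopamine as control) for 90 min at 37 degrees C. DiscoveRx reagent added for 30 - 60 minutes at room temperature; luminescence read.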
ATXN2 expr inh: Primary qHTS for Inhibitors of ATXN expression. HEK-293 ATXN2-luciferase reporter, luminescence, 24 h. Potency, µM (top dose mostly 57 µM), for the others: at the top dose activity change, negative = inhibition, hits mostly inhibitors. 360,000 tested, 0.72% active. AID 1745845, 2022; note: potency is the fitted concentration of half-maximal effect; % is set by controls: 0 for no effect and ±100 for the full control effect; nearly all actives have a fitted effect of over 55% in size
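ATXN2-luciferase reporter cells (luciferase flanked by upstream and downstream ATXN2 gene portions) were treated 24 h at 37 °C with compounds at up to 57 uM. SteadyGlo luminescence gave expression; GF-AFC fluorescence gave viability.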
S2 tox: Viability Counterscreen for Primary qHTS for Inhibitors of ATXN expression | Potency, µM (titrated, usually from 56.7 µM), hits mostly cytotoxic | 400,000 tested, 0.49% active | S2 cells (HEK-293 line with an ATXN2-luciferase reporter) viability, CellTiter-Fluor protease fluorescence, 24 h; note: potency is the fitted concentration of half-maximal effect; nearly all actives have a fitted effect of over 40% in size
a7 integrin act: qHTS for Activators of Integrin-Mediated Alleviation for Muscular Dystrophy; alpha7betagal myoblasts, beta-gal FDG fluorescence, 48 h; Potency, µM (highest dose often 38.3 µM), for the others: at the highest dose activation, hits mostly activators; 350,000 tested, 0.064% active; AID 624291, 2012;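 note: potency is the fitted concentration of half-maximal effect; 100% = response of the positive control SU9516; nearly all actives have a fitted effect of over 60% in size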
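Alpha7betagal+/- myoblasts (passage 13) were plated 16-24 hr, then exposed to compounds (1:260 dilution of DMSO stock) for 48 hours at 37C. After MPER lysis, β-galactosidase reporter activity was read as FDG fluorescence (ex 480/em 540) after 30 minutes.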
DRD3 antagonist: qHTS of D3 Dopamine Receptor Antagonist: qHTS | max response, negative = inhibition, % | 360,000 tested, 2.5% active | D3R cells, DiscoveRx beta-arrestin luminescence, antagonist mode; active compounds read low | D(3) dopamine receptor (Homo sapiens), P35462 | AID 652054, 2013; in the data active = max response below about -50%; inconclusive = no clear call, values can overlap the other calls; note: % is set by controls: 0 for no effect and ±100 for the full control effect
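Cells plated overnight at 1500 cells/well, then exposed to library compounds with dopamine controls for 90 minutes at 37 degrees C. DiscoveRx reagent added for 30–60 minutes at room temperature; luminescence read, quantitative HTS format.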
The depositor's hits bear a star; i = inactive; u = inconclusive; x = not tested or not shown; [ ] = another dose, or the depositor's remark. Compounds with a hit are over-represented: about 7% of the library has one in this group of screens. Unless noted, calls come from the whole dose curve; as a rule, active = well fitted curve in the direction sought with a large enough effect; inconclusive = small, poorly fitted or top-dose-only effect, or another doubt; inactive = no such curve, though single readings can be large; an effect the other way counts as inactive or inconclusive.

SMILES	IL1B secr inh	DRD3 agonist	ATXN2 expr inh	S2 tox	a7 integrin act	DRD3 antagonist
Cc1cc(C(=O)CSc2nc3ccccc3o2)c(C)n1C1CC1	u	3	40%	i	-35%	4
CCc1nnc(NC(=O)CSc2nnc(-c3ccco3)n2CC)s1	26	14	7%	i	4%	-15
O=C(c1ccc(F)cc1)N1CCN(c2cc(N3CCCCC3)c(F)cc2[N+](=O)[O-])CC1	-83*	-26	-29%	i	20%	-13
CN1CCN(c2ccccc2NC(=O)C(Cc2ccccc2)n2cccc2)CC1 (centres undefined)	-30	-1	0%	30µM*	-56%	-1
CC(=O)c1cccc(NC(=O)NCCc2c[nH]c3ccccc23)c1	-8	-5	10%	i	13%	-12
CCC(=O)c1ccc(OCC(O)CN2CCc3ccccc3C2)cc1 (centres undefined)	-12	1	x	u	-21%	-75*
Cc1cccc(N2CC(C(=O)Nc3ccc(S(=O)(=O)N4CCOCC4)cc3)CC2=O)c1C (centres undefined)	9	21	10%	i	11%	19
CSc1cccc(NC(=O)C2C3C=CC4(O3)C2C(=O)N(CCCN2CCOCC2)C4C(=O)NC2CCCCC2)c1 (centres undefined)	10	3	-1%	i	-4%	3
O=C(NCc1cccs1)C1CCCN(S(=O)(=O)c2ccc(Br)s2)C1 (centres undefined)	5	6	4%	i	10%	6
O=c1c2ccccc2cnn1Cc1n[nH]c(=S)n1-c1ccc(Cl)cc1	5	2	19%	i	-12%	5
CSc1ncnc2c1ncn2CCCNCc1cccc2ccccc12	4	-11	-8%	i	-18%	-17
O=C1CN(c2nc(-c3cccs3)nc3sc4c(c23)CCCC4)CCN1	-94*	7	51%	i	-11%	18
C[C@H]1CCC[C@]2(O[C@H](CCO)C[C@H](O)[C@H]2O)O1	14	37*	2%	i	0%	11
Cc1[nH]c2ccccc2c1/C=C/c1nc2ccccc2c(=O)[nH]1	-103*	0	16%	u	-2%	33
CCCCN(C(=O)Nc1ccccc1)C1CCS(=O)(=O)C1 (centres undefined)	-16	1	7%	i	-27%	-3
Cc1ccccc1OCC(O)CNCCOc1ccc(C(N)=O)cc1 (centres undefined)	x	-19	x	x	x	x
CC(C)(C)NC(=O)C(c1ccc(-c2ccccc2)cc1)N(C[C@H]1CC[C@@H]([C@@H]2CC[C@H](CO)O2)O1)C(=O)c1ccccc1F (some centres undefined)	-63*	10	u	u	6%	16
COc1cc(Nc2ccn3nc(-c4ccc(F)cc4)cc3n2)cc(OC)c1OC	-68*	9	13%	i	x	109
C=CCC[C@@H](Cc1ccc(F)cc1)C(=O)OC[C@H](Cc1c[nH]c2ccccc12)NC(=O)[C@@H](CC=C)CC(=O)N[C@@H](CO)Cc1ccccc1	-3	11	-12%	u	-19%	10
COc1cc(-c2cc(NC(C)=O)c3ncc(-c4cc(OC)c(OC)c(OC)c4)n3c2)cc(OC)c1OC	-1	8	u	u	x	26
COc1ccccc1N1CCN(c2nc(CNC(=O)C3CCOC(C)(C)C3)nc3ccccc23)CC1 (centres undefined)	x	x	x	i	x	x
COc1ccc(NC2CCCN(C(=O)CCN3CCCC3=O)C2)cc1 (centres undefined)	16	4	-4%	i	4%	-11
O=C(NCCN1CCOCC1)c1ccc(F)cc1	-4	-23	4%	i	2%	u
O=C(NCC(c1ccco1)N1CCCCC1)c1ccc(S(=O)(=O)Nc2ccccc2Cl)cc1 (centres undefined)	15	-10	0%	i	-10%	17
CC(C)N1CC=C2C(C#N)=C(N)C(C#N)(C#N)C(c3ccccc3)C2C1 (centres undefined)	0	0	-8%	i	-14%	-77*
SMILES	IL1B secr inh	DRD3 agonist	ATXN2 expr inh	S2 tox	a7 integrin act	DRD3 antagonist
COCCCNCCCCOc1cccc(Br)c1	-21	-5	-15%	i	-54%	-61*
Cc1ccc(C)c(NC(=O)c2ccccc2O)c1	6	-5	12%	i	0%	0
Cc1cccc(OCCCC(=O)Nc2ccc(S(N)(=O)=O)cc2)c1C	-10	1	3%	i	13%	19
Cc1cc(C)n(-c2nc3ccccc3nc2N2CCN(C(=O)c3ccc(Cl)cc3)CC2)n1	-59*	0	-14%	u	-25%	-20
Cc1cc(C)c(CN2CCN(CCCn3ccc(NC(=O)OCc4ccccc4)nc3=O)CC2)c(C)c1	-55*	-9	u	i	3%	18
c1ccc(CCCCN2C(Nc3ccccc3)=NC[C@@H]2Cc2ccccc2)cc1	-55*	-31	-28%	u	-44%	4
CCCOc1ccc(C(=O)NCC(c2cccs2)N(C)C)cc1OC (centres undefined)	-1	-29	0%	i	32%	u
O=C(CCCN1C(=O)/C(=C\c2cccs2)SC1=S)Nc1ccccc1O	-5	-2	x	i	-8%	u
CN(CC(=O)NCc1ccccc1Cl)CC(=O)Nc1cccc(F)c1	10	-8	-11%	i	32%	-8
O=C1C2C3C=CC(C4CC34)C2C(=O)N1CCCCN1CCN(c2ccc(F)cc2)CC1 (centres undefined)	-15	-32	-6%	i	-8%	-85*
O=C(N/N=C/c1ccc([N+](=O)[O-])o1)c1cc(-c2cccc(Br)c2)nc2ccccc12	-66*	0	u	u	-67%	-13
CC(=O)N1C2=CCCC3CCCCC23c2ccccc21 (centres undefined)	-10	-10	-21%	i	20%	0
CCOC(=O)C1CCN(C(=O)CCCNC(=O)Cn2cnc3sc(C)c(C)c3c2=O)CC1	-68*	18	-11%	i	-5%	6
Cc1ccc(/C=C2\CCOC2=O)cc1	u	3	17%	i	-5%	5
CC(NC(=O)Cn1cccc1C(=O)c1ccccc1)c1ccc2c(c1)OCCO2 (centres undefined)	-9	0	x	i	-11%	5
C[C@@]12CCC[C@H]1[C@@H]1CC[C@H]3C[C@@H](O)CC[C@]3(C)[C@H]1CC2	x	3	12%	25µM*	x	x
COC(=O)c1sccc1NC(=O)c1c(C)noc1C	14	1	-14%	i	-9%[7.66 µM]	18
Cc1cc(C)cc(N2C(N)=NC(N)=NC2c2cccc(Cl)c2)c1 (centres undefined)	-54*	-8	-13%	i	-15%	2
C#CCOCCOCCOCCNc1nc(N2CCN(C(=O)[C@H](C(C)C)n3cc(CCO)nn3)CC2)nc(N2CCN(C(=O)[C@H](CCCCN)n3cc(CCCC)nn3)CC2)n1	3	-9	8%	i	-3%	-10
